The list is not random: actives were taken first. Their share in the collection is about 19%.
IL-1B inflam inh: qHTS for Inhibitors of Inflammasome Signaling: IL-1-beta AlphaLISA Primary Screen; THP-1 LPS/ATP IL-1B secretion, AlphaLISA, 16 h; hits give low values; activity change, % at 57.5 µM; actives 4.7% (n = 360,000); in the data active = activity change below about -50%; inconclusive = mostly about -30% to -49%
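THP-1 cells pretreated 1 hr with compounds (up to 57.5 uM final), then stimulated with LPS (250 ng/mL final) plus ATP (1.25 mM final); secreted IL-1B measured by AlphaLISA after 16 hr, decreased signal indicating inhibition.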
TGFb inhibitor: qHTS for Inhibitors of TGF-b; HepG2 CAGA-GFP TGF-b/SMAD3 reporter, GFP fluorescence, 18 h; TGF-beta stimulated, 500 pg/mL final; Potency, µM (doses to about 46.1 µM), most hits filed as inhibitors; actives 1.2% (n = 410,000); AID 588855, 2011; note: nearly all actives have a fitted effect of over 65% in size
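HEPG2 CAGA-GFP cells (1000/well, DMEM with 1% FBS) were pre-incubated 2 h at 37 degrees C, given compound by pin tool, then stimulated with TGF-beta at 500 pg/mL final for 18 h before per-cell GFP fluorescence imaging.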
TDP1 cell noCPT: qHTS for Inhibitors of human tyrosyl-DNA phosphodiesterase 1 (TDP1): qHTS in cells in absence of CPT | DT40 Tdp1-/- hTDP1 cells, no CPT, ATP luminescence, 48 h | actives 15% (n = 420,000) | Potency, µM (top dose mostly 46.2 µM), actives largely listed as inhibitors; note: nearly all actives have a fitted effect of over 55% in size
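Compound effects on proliferation are scored in DT40 Tdp1-/-;hTDP1 cells in the absence of CPT. ATP levels (CellTiter-Glo luminescence) are recorded after a ≥48 hr, 37 °C incubation.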
TDP1 block: qHTS Assay for Inhibitors of Tyrosyl-DNA Phosphodiesterase (TDP1) | Tyrosyl-DNA phosphodiesterase 1 (Homo sapiens), Q9NUW8 | recombinant TDP1, AlphaScreen DNA substrate cleavage | AID 485290, 2010 | actives 0.28% (n = 350,000) | Potency, µM (highest dose often 130 µM), hits mostly inhibitors; note: nearly all actives have a fitted effect of over 40% in size
Target sequence (Q9NUW8 whole entry, looked up): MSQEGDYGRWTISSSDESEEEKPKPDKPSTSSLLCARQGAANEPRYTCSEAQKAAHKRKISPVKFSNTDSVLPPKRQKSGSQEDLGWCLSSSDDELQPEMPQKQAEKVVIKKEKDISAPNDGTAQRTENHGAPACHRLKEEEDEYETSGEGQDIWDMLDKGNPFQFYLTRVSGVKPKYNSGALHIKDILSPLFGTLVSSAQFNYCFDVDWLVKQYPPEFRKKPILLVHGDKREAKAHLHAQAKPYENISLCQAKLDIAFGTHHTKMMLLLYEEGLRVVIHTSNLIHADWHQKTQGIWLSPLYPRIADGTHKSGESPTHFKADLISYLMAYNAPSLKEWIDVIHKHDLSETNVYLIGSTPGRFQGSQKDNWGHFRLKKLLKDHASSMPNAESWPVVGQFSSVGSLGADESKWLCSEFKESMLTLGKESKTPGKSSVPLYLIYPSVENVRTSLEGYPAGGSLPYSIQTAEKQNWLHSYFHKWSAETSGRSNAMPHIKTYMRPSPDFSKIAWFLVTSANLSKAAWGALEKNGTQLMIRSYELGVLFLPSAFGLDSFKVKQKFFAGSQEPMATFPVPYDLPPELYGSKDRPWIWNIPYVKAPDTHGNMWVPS
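Recombinant E. coli-expressed Tdp1 (1 nM) preincubated with compound 15 min at RT, then 5'-biotin/3'-phosphotyrosine-FITC DNA substrate (15 nM) added for 5 min. AlphaScreen beads (10 ug/ml) added, 10 min RT; tyrosine-FITC cleavage read as signal loss.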
HepG2 viability: qHTS for Inhibitors of TGF-b: Cytotox Counterscreen | HepG2 CAGA-GFP viability, ATP luminescence, 18 h | Potency, µM (highest dose often 46.1 µM), usual class: cytotoxic | actives 0.76% (n = 410,000) | AID 588856, 2011
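HepG2 CAGA-GFP cells (1000/well, DMEM with 1% FBS) received compound, then TGF-beta at 500 pg/mL final, and were incubated 18 hours at 37 degrees C. Viability was read by CellTiter-Glo luminescence. Media-only wells were set as complete cell-killing and DMSO as no toxicity.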
TDP1 cell CPT: qHTS for Inhibitors of human tyrosyl-DNA phosphodiesterase 1 (TDP1): qHTS in cells in presence of CPT; chicken DT40 Tdp1-/-;hTDP1 cells + 20 nM CPT, ATP luminescence, 48 h; Potency, µM (highest dose often 46.2 µM), actives largely listed as inhibitors; actives 12% (n = 420,000); AID 686979, 2013; note: nearly all actives have a fitted effect of over 55% in size
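Chicken DT40 Tdp1-/- cells stably complemented with human TDP1 were seeded at 400 cells/well in medium containing 20 nM camptothecin, exposed to pin-transferred compounds, and grown at 37 °C for at least 48 hr. Viability was read as ATP luminescence.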
A number is an active result; – = inactive; ? = inconclusive; · = no result given; ! = not confirmed by another sample; [ ] = remark or other dose. Unless noted, calls come from the whole dose curve; as a rule, active = well fitted curve in the direction sought with a large enough effect; inconclusive = small, poorly fitted or top-dose-only effect, or another doubt; inactive = no such curve, though single readings can be large; an effect the other way counts as inactive or inconclusive.

SMILES | IL-1B inflam inh | TGFb inhibitor | TDP1 cell noCPT | TDP1 block | HepG2 viability | TDP1 cell CPT
COc1ccc(CCNC(=O)CCCCn2c(=O)c3ccccc3n(Cc3cc(C)ccc3C)c2=O)cc1OC | · | – | – | – | – | –
CC(=O)O[C@H]1Cc2ccccc2N(C(N)=O)c2ccccc21 | · | · | · | – | · | ·
Nc1nc(-c2cc3ccccc3o2)cs1 | -75 | – | – | – | – | –
Cc1nc2nc(NC(=O)c3ccc(F)cc3)[nH]n2c(=O)c1Cc1ccccc1 | · | – | – | – | – | –
COc1cccc(/C=N/NC(=O)c2c(C)nc3ccc(Cl)cn23)c1O | – | – | 1.03µM | · | – | 0.92µM
O=C(Cn1ccc2cc(S(=O)(=O)N3CCCCC3)ccc21)NCc1ccccc1Cl | · | – | 21µM | – | – | 18µM
Cc1ccccc1N1CCN(S(=O)(=O)c2cccs2)CC1 | -54.0 | – | – | – | – | –
CN(C)Cc1cc(C(C)(C)C)cc(C(C)(C)C)c1O | – | – | – | – | – | ?
COc1cc2cnc(-c3ccsc3)cc2cc1OC | – | – | ? | – | – | ?
O=S(=O)(c1ccc2[nH]c3c(c2c1)CCCC3)N1CCN(c2cccc(C(F)(F)F)c2)CC1 | · | ? | ? | – | – | ?
CC(C)CCNC1=CC(=O)CC(c2ccccc2)C1 (stereo not drawn) | – | – | ? | – | – | ?
CCc1nnc(SCC(=O)N(C)c2ccccc2)c2cc3sccc3n12 | · | ? | ? | – | – | ?
COc1ccc(-c2nc(Cn3c(SCc4ccccc4F)nc4ccncc43)c(C)o2)cc1OC | · | – | 20.6µM | – | – | 18.4µM
COc1cccc(-c2ccc3c(N)c(C(=O)c4ccc(Br)cc4)sc3n2)c1 | · | – | 15µM | · | – | 15µM
CCCN(CCC)S(=O)(=O)c1ccc(C(=O)N2CCC(=O)c3ccccc32)cc1 | – | – | 23µM | – | – | ?
COc1ccc(NC(=O)CC2Nc3ccccc3NC2=O)cc1 (stereo not drawn) | · | ? | 23µM | –[2.28 µM] | – | ?
CCCCC(=O)N(C)c1c(C)nc2ccc(C(=O)NCCOc3ccc(OC)cc3)cn12 | – | – | – | · | – | –
CCc1nc2ccc(C(=O)NC3CCN(C)CC3)cn2c1N(C)CCC(C)C | – | ? | ? | · | – | ?
CCn1c(=O)c(CCC(=O)N2CCN(c3ccccn3)CC2)c(C)c2c(C)nn(-c3cccc(C)c3)c21 | – | – | ? | – | – | 14.6µM
CCCS(=O)(=O)c1c(S(=O)(=O)CCC)c2c(N)cccn2c1C(=O)c1ccc(OC)cc1 | – | – | – | – | – | –
Cn1c(=O)c2c(nc(N/N=C/c3cccs3)n2Cc2ccccc2)n(C)c1=O | – | – | 23.1µM | – | – | ?
CCOC(=O)c1c(CN2CCN(CCO)CC2)n(C)c2cc(Br)c(OC)cc12 | – | – | ? | – | – | ?
CCOc1ccccc1N(CC(=O)NC1CCCCC1)S(=O)(=O)c1ccc(C)cc1 | – | – | 21µM | – | – | ?
O=C(Nc1ccc(C(F)(F)F)cc1)c1cc(S(=O)(=O)NC2CCCCC2)ccc1F | · | 12.6µM | 18.4µM | – | – | 13µM
CC(=O)Nc1ccc(NC(=O)C(C)OC(=O)c2c(NC(C)=O)sc(C)c2C)cc1 (stereo not drawn) | – | – | – | – | – | –
SMILES | IL-1B inflam inh | TGFb inhibitor | TDP1 cell noCPT | TDP1 block | HepG2 viability | TDP1 cell CPT
O=C(Nc1ccccc1C(F)(F)F)C1CCN(S(=O)(=O)Cc2ccccc2)CC1 | · | – | – | – | – | –
CCCc1nc2oc3c(NCC4CCCO4)ncnc3c2c2c1COC(C)(C)C2 (stereo not drawn) | – | – | ? | – | – | 29µM
CCCCC[C@H](O)/C=C/[C@H]1OC(O)C[C@H](O)[C@@H]1C/C=C\CCCC(=O)O (stereo partly drawn) | · | · | · | – | · | ·
COc1cccc(/C=N/NC(=O)c2cnccn2)c1OC | – | – | – | – | 13µM | –
CCOC(=O)C1=C(COC(=O)CCc2ccc(CC)cc2)NC(=O)NC1C (stereo not drawn) | – | – | – | – | – | –
Oc1ccc(/C=C/c2ccc3ccccc3n2)cc1 | – | – | 21µM | – | – | 23µM
CCOC(=O)[C@]12CCCC=C1N(Cc1cccc3ccccc13)C(=O)[C@H](CC(=O)NCC1CCCCC1)C2 | – | · | 23µM | · | · | ?
CCCCN1C(=O)C(CC(=O)NCc2cccc3ccccc23)CC(C(=O)N2CCCCCC2)=C1C (stereo not drawn) | -55 | · | ? | · | · | ?
COCCNC(=O)/C(C#N)=C/c1c(N2CCN(c3ccccc3)CC2)nc2ccccn2c1=O | – | – | 18µM | · | – | –
O=c1c2cc3c(nc2ncn1Cc1ccccc1F)CCCC3 | · | – | ? | – | – | 18µM
O=C(NCc1ccccc1Cl)c1ccc2nc[nH]c2c1 | – | – | ? | – | – | –
CN1CCCC1CCNS(=O)(=O)c1ccc(Br)cc1 (stereo not drawn) | – | ? | 9.2µM | – | – | ?
CCOc1ccc(-c2[nH]ncc2-c2ccc(Cl)cc2)c(O)c1 | – | ? | ? | · | – | 16µM
Cc1cccc(CNC(=O)c2cnn(-c3nccc(-c4ccccc4C(F)(F)F)n3)c2C)n1 | · | · | ? | · | · | –[9.04 µM]
CC1Cc2ccccc2N1C(=O)C1CCN(S(=O)(=O)c2cccs2)CC1 (stereo not drawn) | -66.8 | – | – | – | – | ?
CCn1c(SCC(=O)Nc2cc(C)on2)nc2sc(C)c(C)c2c1=O | · | · | · | – | · | ·
Cc1cc(C(=O)OCC(=O)N2CC(C)OC(C)C2)c(C)n1-c1ccccc1 (stereo not drawn) | – | ? | ? | – | – | ?
COc1ccc(NC(=O)c2c(NCc3cccc(F)c3)sc3c2CCCC3)c(OC)c1 | · | ? | ? | – | – | ?
CC1=C(C(=O)Nc2ccc(Cl)cc2)C(c2cccs2)n2nc(SCc3cccc(Cl)c3)nc2N1 (stereo not drawn) | · | – | – | –[12.3 µM] | – | –
CC(C)c1nc2oc3c(N(C)CCO)ncnc3c2c2c1CCC2 | – | – | ? | – | – | ?
COc1ccc(S(=O)(=O)N2CCN(c3nc(-c4cccs4)nc4ccccc34)CC2)cc1 | · | ? | ? | – | – | ?
O=[N+]([O-])c1ccc(/C=N/n2c(C3CCCCC3)n[nH]c2=S)cc1 | – | – | 16.4µM | – | – | ?
CCOC(=O)N1CCc2c(sc3c2c(=O)n(CCc2ccccc2)c(=O)n3Cc2ccc(C)cc2C)C1 | · | – | 23µM | – | – | ?
CCCCn1c(=O)c2oc3ccccc3c2n(CC(=O)Nc2cccc(Cl)c2)c1=O | · | ? | – | – | – | –
CC1(C(=O)NCC2CC2)CCN1C(=O)C1(c2ccc(Cl)cc2)CC1 (stereo not drawn) | – | – | – | · | – | ?
